Source: PubChem BioAssay (NCATS)
Inconclusive results are not listed. Activity calls are given as the source filed them. Unless noted, calls come from the whole dose curve; as a rule, active = well fitted cell-killing curve with a large enough effect; inconclusive = small, poorly fitted or top-dose-only effect; inactive = flat fitted curve, though single readings scatter.

Legend:
[1] = Cell Viability - LYMP2-006 (AID 978);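 note: cells exposed to compound for 24 hours; % is set by controls: 0 for no effect and ±100 for the full control effect; nearly all actives have a fitted effect of over 60% in size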
Summary of the method: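 In this cytotoxicity screen, the human lymphoblastoid line grew in complete medium with test compounds for 24 hr at 37 C. Cellular ATP served as the viability signal.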

[2] = Cell Viability - LYMP2-007 (AID 979);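 note: cells exposed to compound for 24 h before reading; 0% = DMSO only and the negative end = 92 µM tetraoctylammonium bromide; nearly all actives have a fitted effect of over 60% in size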
Summary of the method: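 qHTS cytotoxicity: 2500 cells/well, 5 hr 37 C settle, compound 24 hr 37 C, CellTiter-Glo 30 min RT, luminescence. Decrease in ATP = toxicity. AC50 by standard Hill equation; tetraoctylammonium bromide positive control.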

[3] = Cell Viability - LYMP2-008 (AID 980); note: % is set by controls: 0 for no effect and ±100 for the full control effect; nearly all actives have a fitted effect of over 60% in size
Summary of the method: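 Luminescent ATP read-out (CellTiter-Glo, 30 min RT) after 24 hr compound exposure at 37 C of human lymphoblastoid cells in complete medium. Decrease in ATP taken as cytotoxicity; AC50 derived by standard Hill fit of qHTS concentration-response data.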

[4] = Cell Viability - LYMP2-010 (AID 981);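 note: cells exposed to compound for 24 hours at 37 °C; % is set by controls: 0 for no effect and ±100 for the full control effect; nearly all actives have a fitted effect of over 55% in size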
Summary of the method: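 qHTS cytotoxicity, 1536-well: 2500 cells/well, 5 hr settle, 24 hr compound at 37 C, CellTiter-Glo 30 min RT, luminescence read. Decrease in ATP = toxicity; AC50 via standard Hill equation. Positive control tetraoctylammonium bromide.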

[5] = Cell Viability - LYMP2-012 (AID 982);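 note: cellular ATP by luciferase luminescence where a drop means cytotoxicity; cells exposed to compound for one day before reading; 0% = DMSO only and full loss = 92 µM tetraoctylammonium bromide; nearly all actives have a fitted effect of over 55% in size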
[6] = Cell Viability - LYMP2-014 (AID 983);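 note: plate controls were DMSO only for no effect and 92 µM tetraoctylammonium bromide for full effect; nearly all actives have a fitted effect of over 50% in size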
Summary of the method: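 2500 cells/well, 5 hr 37 C; cpd 24 hr 37 C, complete medium; CellTiter-Glo 30 min RT, luminescence; ATP loss = toxicity; AC50 via Hill eqn; tetraoctylammonium bromide positive control.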

[7] = Cell Viability - LYMP2-016 (AID 984);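 note: cells exposed to compound for 24 hours at 37 °C; % is set by controls: 0 for no effect and ±100 for the full control effect; nearly all actives have a fitted effect of over 55% in size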
Summary of the method: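 Concentration-dependent ATP depletion measured in LYMP2-016 lymphoblastoid cells, 24 h, 37 C; luciferase-based luminescent detection; Hill-equation AC50.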

[8] = Cell Viability - LYMP2-018 (AID 985);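 note: plate controls were DMSO only for no effect and tetraoctylammonium bromide at 92 µM for full effect; nearly all actives have a fitted effect of over 50% in size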
Summary of the method: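 2500 cells/well; 5 hr 37 C; cmpd 24 hr 37 C, complete medium; CellTiter-Glo 30 min RT; luminescence. Tetraoctylammonium bromide positive control. AC50 via Hill fit.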

[9] = Cell Viability - LYMP2-020 (AID 986);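 note: plate controls were DMSO only for no effect and tetraoctylammonium bromide at 92 µM for full effect; nearly all actives have a fitted effect of over 55% in size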
Summary of the method: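 qHTS, 2500 cells/well; 5 hr then 24 hr compound exposure, 37 C; CellTiter-Glo luminescence after 30 min RT; ATP decrease taken as cytotoxicity; AC50 via Hill equation; tetraoctylammonium bromide positive control.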

[10] = Cell Viability - LYMP2-022 (AID 987)
Summary of the method: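 Luminescent ATP read-out (CellTiter-Glo, 30 min, RT) after 24 hr, 37 C compound exposure of 2500 human lymphoblastoid cells/well in complete medium. Cytotoxicity taken as concentration-dependent ATP loss; AC50 from standard Hill equation.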

[11] = Cell Viability - LYMP2-024 (AID 988);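 note: plate controls were DMSO only for no effect and 92 µM tetraoctylammonium bromide for full effect; nearly all actives have a fitted effect of over 60% in size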
Summary of the method: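 ATP-based luminescence (CellTiter-Glo, 30 min RT) after 24 h compound exposure at 37 C of 2500 lymphoblastoid cells/well; decrease in ATP taken as cytotoxicity. qHTS concentration-response fitted to standard Hill equation for AC50.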

[12] = Cell Viability - LYMP2-026 (AID 989); note: % is set by controls: 0 for no effect and ±100 for the full control effect; nearly all actives have a fitted effect of over 50% in size
Summary of the method: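 qHTS cytotoxicity: 2500 cells/well, 5 hr 37 C, compound 24 hr 37 C, CellTiter-Glo 30 min RT, luminescence. Tetraoctylammonium bromide positive control. AC50 via standard Hill fit.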

[13] = Cell Viability - LYMP1-002 - Assay at 24 hr (AID 993); note: % is set by controls: 0 for no effect and ±100 for the full control effect
Summary of the method: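 CellTiter-Glo luminescence (intracellular ATP) after 24 h compound exposure, 37 C, in LYMP1-002 human lymphoblastoid cells; decreased ATP taken as cytotoxicity. AC50 from standard Hill fit of concentration-response curves.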

[14] = Cell Viability - LYMP1-002 - Assay at 40 hr (AID 994)
Summary of the method: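 qHTS cytotoxicity; 2500 cells/well, 5 hr 37 C settle, compound 40 hr 37 C. CellTiter-Glo, 30 min RT, luminescence (ATP). Concentration-response, Hill fit → AC50. Pos. ctrl tetraoctylammonium bromide.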

[15] = qHTS Assay for Lipid Storage Modulators (AID 1519; calls by dose curve; for activity change, negative = inhibition: % is set by controls: 0 for no effect and ±100 for the full control effect); settings: Drosophila S3 cells, BODIPY lipid droplet/cell ratio, laser cytometry, cells loaded with oleic acid
Summary of the method: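 Cells seeded at 5,000 per well were treated with compounds over a concentration series and loaded with oleic acid (400 uM, as added). Lipid droplet fluorescence (488 nm excitation, 500-530 nm channel) was read by laser-scanning cytometry and normalized to 20 uM Triacsin C.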

[16] = qHTS Assay for Identification of Small Molecule Inducers of Hypoxia Response (AID 2120; active = well fitted curve in the direction sought with a large enough effect in the signal ratio, with a control signal flat, not every such curve was filed as active; the % refers to the signal ratio; note: 0% is about no effect)
Summary of the method: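 Read-out: CCF4 FRET emission ratio 460nm/530nm (excitation 405nm), converted to %Activity, with AC50 fitted across a compound titration. ME-180 cells carried an HRE-driven beta-lactamase reporter; compound exposure 17 h, 37 degrees C.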

[17] = target: Estrogen receptor (Homo sapiens) (UniProt P03372); assay: qHTS assay for small molecule antagonists of estrogen receptor alpha signaling (AID 588513; active = well fitted curve in the direction sought with a large enough effect in the signal ratio, with a control signal flat, not every such curve was filed as active; the % refers to the signal ratio; note: % is set by controls: 0 for no effect and ±100 for the full control effect)
Summary of the method: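 Antagonist-mode qHTS in ER-alpha-UAS-bla HEK 293 cells: compound titration, 0.5nM estradiol for 18 h, CCF4 fluorescence, Hill-derived IC50.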

[18] = qHTS assay for small molecule antagonists of peroxisome proliferator-activated receptor delta signaling (AID 588535; active = well fitted inhibition curve with a large enough effect in the signal ratio, with a control signal flat, not every such curve was filed as active; the % refers to the signal ratio;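 for max response: cells co-treated with a PPAR-delta agonist as stimulator during compound exposure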); settings: HEK293T PPARd-UAS-bla, beta-lactamase FRET ratio, 18 h; 460 nm channel
Summary of the method: (§1)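 Compounds tested in titration on PPAR-delta-UAS-bla HEK293T cells grown in charcoal/dextran-stripped serum (2%); beta-lactamase activity read via CCF4 emission at 460 and 530 nm.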

[19] = target: Peroxisome proliferator-activated receptor delta (Homo sapiens) (UniProt Q03181); assay: as above
Summary of the method: as §1

Sequence of Peroxisome proliferator-activated receptor delta (Homo sapiens) (Q03181 whole entry, looked up): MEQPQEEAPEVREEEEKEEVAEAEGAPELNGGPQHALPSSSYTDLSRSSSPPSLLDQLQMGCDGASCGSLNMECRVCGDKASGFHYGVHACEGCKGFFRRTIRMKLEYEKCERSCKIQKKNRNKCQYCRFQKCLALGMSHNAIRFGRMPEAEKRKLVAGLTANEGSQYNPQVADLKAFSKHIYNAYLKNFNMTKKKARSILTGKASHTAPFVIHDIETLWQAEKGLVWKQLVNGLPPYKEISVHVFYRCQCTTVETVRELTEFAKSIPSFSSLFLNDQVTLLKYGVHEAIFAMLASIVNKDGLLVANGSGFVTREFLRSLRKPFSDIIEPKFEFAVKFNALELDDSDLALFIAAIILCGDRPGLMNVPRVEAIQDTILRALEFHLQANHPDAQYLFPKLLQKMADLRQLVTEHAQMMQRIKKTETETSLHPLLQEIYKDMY
Sequence of Estrogen receptor (Homo sapiens) (P03372 whole entry, looked up): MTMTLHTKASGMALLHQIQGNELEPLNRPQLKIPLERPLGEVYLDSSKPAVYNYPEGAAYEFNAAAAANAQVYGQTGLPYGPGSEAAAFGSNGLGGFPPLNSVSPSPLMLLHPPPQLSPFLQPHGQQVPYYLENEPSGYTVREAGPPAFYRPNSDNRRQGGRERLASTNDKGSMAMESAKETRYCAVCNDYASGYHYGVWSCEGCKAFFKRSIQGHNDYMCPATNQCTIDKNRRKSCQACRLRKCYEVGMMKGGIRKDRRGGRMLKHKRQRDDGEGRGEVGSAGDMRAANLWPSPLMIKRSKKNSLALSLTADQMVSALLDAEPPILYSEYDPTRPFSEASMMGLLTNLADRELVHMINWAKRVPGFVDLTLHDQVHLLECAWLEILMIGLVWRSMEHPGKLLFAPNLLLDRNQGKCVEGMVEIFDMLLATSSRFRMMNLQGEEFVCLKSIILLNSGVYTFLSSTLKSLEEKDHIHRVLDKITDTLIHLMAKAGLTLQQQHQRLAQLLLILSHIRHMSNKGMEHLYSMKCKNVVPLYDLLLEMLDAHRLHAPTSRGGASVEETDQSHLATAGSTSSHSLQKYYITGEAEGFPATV

O=C(Nc1ccccc1)Nc1ccccc1
11.7%: max response ([15]; measured here: lipid channel max response)
-7.95%: max response [18]
-3.21%: max response ([15]; measured here: cell count channel max response)
inactive: outcome [1] | outcome [2] | outcome [3] | outcome [4] | outcome [5] | outcome [6] | outcome [7] | outcome [8] | outcome [9] | outcome [10] | outcome [11] | outcome [12] | outcome [13] | outcome [14] | activity change, negative = inhibition ([15]; at 57.5 µM (top of the series)) 11.8% | outcome [16] | outcome [17] | outcome [19]
